Our source for the inhibition values is PubChem BioAssay AID1376 (SRMLSC, 2008).

Several values for one entry are separate records, joined by “and”; a condition that tells them apart may be missing. Identical values can stand only once. Hit rate of the full screen: of about 220,000 compounds, about 530 (0.24%) were called active. Cut-off read from the data, not from the text of the source: active = inhibition above about 13%; inconclusive = no clear call, values can overlap the other calls; inactive = below that. The list comes from a sample in which actives are over-represented; it also holds similar structures and randomly drawn compounds. Results with a measured potency or affinity are listed apart.

In the experiment the target is Bifunctional protein GlmU (Mycobacterium tuberculosis (strain ATCC 25618 / H37Rv)) (UniProt P9WMN3). Nature of the experiment: inhibition of mycobacterial GlmU enzyme – biochemical, glucosamine-1-phosphate acetyltransferase (AID 1376).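 Note: 0% = complete reaction with vehicle and 100% = reaction without substrate.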 The settings on record: M. tuberculosis GlmU acetyltransferase enzyme assay; hits give high values;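 tested at 30 µM in the primary screen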.
Sequence of Bifunctional protein GlmU (Mycobacterium tuberculosis (strain ATCC 25618 / H37Rv)) (P9WMN3 whole entry, looked up): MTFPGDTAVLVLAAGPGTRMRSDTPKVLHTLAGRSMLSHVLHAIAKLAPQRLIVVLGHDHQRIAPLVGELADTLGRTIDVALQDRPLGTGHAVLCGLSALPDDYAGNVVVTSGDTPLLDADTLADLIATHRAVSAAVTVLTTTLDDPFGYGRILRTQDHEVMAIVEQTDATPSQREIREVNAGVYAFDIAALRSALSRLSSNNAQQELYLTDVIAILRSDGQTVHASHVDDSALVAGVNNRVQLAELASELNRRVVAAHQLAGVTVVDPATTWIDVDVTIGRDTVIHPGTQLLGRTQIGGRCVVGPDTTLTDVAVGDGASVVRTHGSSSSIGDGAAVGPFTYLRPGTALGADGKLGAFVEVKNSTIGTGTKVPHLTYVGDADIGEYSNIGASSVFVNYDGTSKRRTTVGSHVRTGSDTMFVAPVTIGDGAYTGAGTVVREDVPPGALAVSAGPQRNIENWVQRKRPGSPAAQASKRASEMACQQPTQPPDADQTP
Turning to `CCN=C1S/C(=C\c2cc(OCC)c(O)cc2Br)C(=O)N1CC`, the inhibition is -1.66% (inactive).
As to `O=c1c2c([nH]c3ccccc13)CCCCC2`, the inhibition is 5.9% (inactive).
As to `Cc1ccc(-n2ncc3c(=O)[nH]c(SC(C)C)nc32)cc1`, the inhibition is -6.03% (inactive).
`CCCc1c(C)c(C#N)c2nc3ccccc3n2c1NCCCN1CCOCC1`: the inhibition is 11.7% (inactive).
Under `COc1cc(/C=N/N2C(=O)CSC2=S)ccc1O` stands -0.65% (inactive); under `CC(=O)N1N=C(c2cccs2)CC1c1cccs1` (stereo unspecified), -7.39% (inactive).
With `C/C(=N\N=C1\NC(=O)C(Cc2ccccc2)S1)c1ccccc1` (stereo unspecified), the inhibition is 2.56% (inactive).
Under `COC(=O)c1ccc(NC(=O)CCS(=O)(=O)c2ccc(Br)cc2)cc1` stands 3.55% (inactive).
Under `O=C(O)c1cc(-c2ccccc2)nc2nc(N3CCCCC3)sc12` stands -4.63% (inactive); under `CCOC(=O)C(NC(C)=O)(OCc1ccccc1)C(F)(F)F` (stereo unspecified), 1.91% (inactive); under `COc1ccc(N(CC2CO2)S(=O)(=O)c2ccccc2)cc1` (stereo unspecified), 3.63% (inactive).
Consider `O=C1Nc2ccccc2/C1=N/N=C/c1cccc(O)c1`, for which the inhibition was 0.15% (inactive).
Take `Cc1cccc(OCCNC(=O)c2ncn[nH]2)c1`: the inhibition was 1.93% (inactive).
Under `O=C(O)c1ccc(/C=C/c2nc3sc4c(c3c(=O)[nH]2)CCC4)cc1` stands 2.03% (inactive); under `COc1ccc(Cc2c(O)nc[nH]c2=O)cc1`, 22.8% (active).
As to `COc1ccc(-c2ccc(-c3noc(-c4cccc(OC)c4)n3)c(OC)n2)cc1`, the inhibition was 14% (active).
`CC(=O)Nc1ccc(S(=O)(=O)N2CCN(c3ccccn3)CC2)cc1`: the inhibition is 14% (active).
On to `Cn1nccc1NC(=O)c1nccnc1C(=O)O`, for which the inhibition is -4.84% (inactive).
In the case of `Nc1cc(C(=O)O)ccc1Nc1ccccc1`, the inhibition was -4.84% (inactive).
In the case of `O=C(CCc1nc2ccccc2c(=O)[nH]1)OCc1ccc(Cl)cc1Cl`, the inhibition was -1.63% (inactive).
As for `CCn1c(Cl)c(C=O)s/c1=N\S(=O)(=O)c1ccccc1`, the inhibition was 5.14% (inactive).
For the compound `Cc1ccc(SC(C)c2nc(-c3ccncc3)no2)cc1` (stereo unspecified), the inhibition was 5.19% (inactive).
On to `O=C1Nc2ccccc2/C1=N\N=C\c1ccc(O)c(O)c1`, for which the inhibition was 15% (active).
For `O=C1OCc2cccc([N+](=O)[O-])c21`, the inhibition was 7.84% (inactive).
In the case of `O=C(Nc1ccc(O)cc1C(=O)O)c1ccc2c(c1)C(=O)N(Cc1ccco1)C2=O`, the inhibition is 4.38% (inactive).
On to `ON=Cc1cccn1-c1ccccc1`, for which the inhibition was 2.34% (inactive).
For the compound `COc1ccc(NCC(=O)Nc2ccccc2C#N)cc1Cl`, the inhibition was 16.5% (active).
To `COc1ccc(-n2cccc2/C=C2/NC(=O)N(c3cccc(Cl)c3)C2=O)cc1` belongs 1.07% (inactive); to `CNC(=O)COC(=O)CCC(=O)c1cccs1`, 4.98% (inactive); to `O=C(NCCc1c[nH]c2ccccc12)C(F)(F)F`, -4.42% (inactive).
On to `Cc1ccc(C(=O)OC2OC(=O)C(Cl)=C2N2CCOCC2)cc1` (stereo unspecified), for which the inhibition is 7.25% (inactive).
Regarding `Cc1cc2ccccc2c(=O)n1CC(=O)NCC(=O)N1CCN(c2ccccc2F)CC1`, the inhibition was -1.95% (inactive).
With `Cc1[nH]ccc(=O)c1OCc1c(Cl)cccc1Cl`, the inhibition was -3.63% (inactive).
Take `O=C(Nc1ccc(N2CCOCC2)cc1)c1ccc2nc(-c3ccco3)c(-c3ccco3)nc2c1`: the inhibition was 10.1% (inactive).
Under `COCCn1cnnc1SCC(=O)Nc1cccc(S(=O)(=O)N2CCCCCC2)c1` stands 1.58% (inactive).
Consider `Cc1ccc2c(c1C)NC(C(=O)O)C1CC=CC21` (stereo unspecified), for which the inhibition is 13.2% (active).
To `O=S(=O)(Nc1ccc(N2CCCCC2)cc1)c1ccc(F)c(F)c1` belongs 1.08% (inactive); to `O=S(=O)(NCc1ccccc1)c1ccc(F)cc1Br`, 6.02% (inactive); to `Cc1cc2nc(=O)c(/C=C3\C=Nc4ccccc43)c(N)n2o1`, -5.38% (inactive).
For `COc1ccc(-c2noc(CSc3nc(-c4ccccc4)cc(=O)[nH]3)n2)cc1OC`, the inhibition was 2.31% (inactive).
Regarding `CCNc1oc(-c2ccc(OC)cc2)nc1S(=O)(=O)c1ccc(Br)cc1`, the inhibition was -0.98% (inactive).
To `Cc1ccc(CCNC(=O)CN(C)S(=O)(=O)c2ccc3c(c2)c(=O)n(C)c(=O)n3C)cc1` belongs 2.34% (inactive); to `CCOC(=O)C1CCCN(CC(=O)Nc2c(F)c(F)c(F)c(F)c2F)C1` (stereo unspecified), 0.78% (inactive); to `CC(C)(C)c1ccc(S(=O)(=O)Nc2ccc(Cc3ccncc3)cc2)cc1`, 0.43% (inactive).
To `CCOC(=O)C1(C)C=C(Nc2ccc(O)cc2)C(=O)N1c1ccc(O)cc1` (stereo unspecified) belongs 9.21% (inactive); to `O=C(NCc1ccc2c(c1)OCO2)c1cc(-c2ccc(Cl)cc2Cl)on1`, -0.34% (inactive).
On to `CCCCCCCCCCCC(=O)N/N=C/c1ccco1`, for which the inhibition is 2.22% (inactive).
With `CN(C)CCCOC(=O)c1cc2ccccc2o1`, the inhibition was -2.64% (inactive).
Regarding `O=C(/C=C/c1ccco1)NC(=S)Nc1cc(-c2nc3ccccc3s2)ccc1Cl`, the inhibition is 13% (active).
As to `C=CCN(CC=C)Cc1c(O)ccc2c1oc(=O)c1ccccc12`, the inhibition was -2.23% (inactive).
As to `Cc1cc2nc(-c3ccc(SCc4ccc(C(=O)O)cc4)nc3)[nH]c2cc1C`, the inhibition was 13.2% (active).
To `CCOC(=O)c1nc2sc3c(c2c(=O)[nH]1)CCCC3` belongs 4.84% (inactive) and 1.97% (inactive); to `CC1(C(=O)OCC(=O)Nc2ccc3ccccc3c2)CC1(Cl)Cl` (stereo unspecified), 0.98% (inactive).
On to `CCc1ccc(OCC(=O)c2c(O)c3ccccc3oc2=O)cc1`, for which the inhibition was -0.96% (inactive).
Under `O=C(C(=S)N1CCOCC1)c1c[nH]c2ccccc12` stands -1.14% (inactive); under `CCCCOc1ccc(Cc2n[nH]c(=S)n2N)cc1`, 12.8% (active).
Regarding `CCc1ccc(-n2c(SCC(=O)N3CCC(C(=O)O)CC3)nnc2-c2ccncc2)cc1`, the inhibition is 14.8% (active).
For the compound `O=C(Cc1ccccc1[N+](=O)[O-])Nc1ccc2c(c1)OCO2`, the inhibition was 0.87% (inactive).
Take `O=C(CSc1nc2ccccc2s1)CSc1nc2ccccc2s1`: the inhibition was -0.56% (inactive).
For the compound `O=C(NCc1n[nH]c(=S)n1-c1cccc(C(F)(F)F)c1)c1ccc(S(=O)(=O)N2CCCC2)cc1`, the inhibition was -1.04% (inactive).
In the case of `CC(C)(C)c1ccc(Oc2ccc(NC(=O)c3cccs3)cn2)cc1`, the inhibition was -0.97% (inactive).
Turning to `Cc1ccc(NC(=O)CN2C(=O)S/C(=C/c3ccc(-c4cccc(C(=O)O)c4)o3)C2=O)cc1`, the inhibition is 13.1% (active).
To `Cc1ccccc1-n1c(SCC(=O)N2CCC(C(=O)O)CC2)nnc1-c1ccncc1` belongs 1.39% (inactive).
In the case of `CC(C)(C)S(=O)(=O)c1ccsc1C(=O)O`, the inhibition was 0.11% (inactive).
In the case of `Cc1cc(S(=O)(=O)NCc2ccccc2)ccc1OCC(=O)N1CCOCC1`, the inhibition is 0.4% (inactive).
To `CN(C)c1ncc(S(=O)(=O)c2ccc(Cl)cc2)c(-c2ccccc2)n1` belongs -0.58% (inactive); to `COc1cc(S(=O)(=O)N2CCOCC2)ccc1NC(=O)CSc1nnc(N)s1`, 10.7% (inactive); to `CN(CC(=O)Nc1ccc2c(c1)OCO2)S(=O)(=O)c1ccc2c(c1)CCC(=O)N2`, 2.93% (inactive).
`Cc1ccc(OCc2ccc(C(=O)Nc3nc4ccccc4n3Cc3ccccc3)o2)c([N+](=O)[O-])c1`: the inhibition was -4.38% (inactive).
For `CN(Cc1ccncc1)C1CC(=O)N(c2ccc(F)cc2)C1=O` (stereo unspecified), the inhibition was 5.02% (inactive).
Turning to `CC1=Nc2ccccc2/C1=C/c1c(N)n2c(S(=O)(=O)C(C)C)nsc2nc1=O`, the inhibition is 6.27% (inactive).
On to `COc1ccc(C(=O)NC2(C(F)(F)F)C(=O)Nc3c2c(=O)[nH]c(=O)n3CCc2ccc(OC)c(OC)c2)cc1` (stereo unspecified), for which the inhibition is -0.41% (inactive).
`CC(Sc1nnc2ccccn12)C(=O)Nc1ccc(Cl)cn1` (stereo unspecified): the inhibition was 8.91% (inactive).
Consider `CC(=O)Nc1cccc(OCc2ccc(S(=O)(=O)Cc3ccccc3)cc2)c1`, for which the inhibition was -12.3% (inactive).
`O=S(=O)(Nc1nc(CN2CCOCC2)nc2sc3c(c12)CCCC3)c1cc(F)ccc1F`: the inhibition is 2.36% (inactive) and -0.91% (inactive).
For the compound `Cc1cc(/C=N/NC(=O)c2cccc([N+](=O)[O-])c2)c(C)n1-c1ccccc1`, the inhibition is -3.02% (inactive).
To `O=C(Cn1nc(-c2ccccc2)c2ccccc2c1=O)Nc1cccc(O)c1` belongs 3.9% (inactive); to `O=C(/C=C/c1ccco1)Nc1ccc(Oc2ccc(Cl)cc2)cc1`, 2.3% (inactive); to `O=C(O)c1cc(O)ccc1-c1ccc(O)cc1`, 0.42% (inactive).
To `O=C1N=c2ccccc2=C1c1sc(=S)n(NC(=O)c2ccccc2)c1O` belongs 13.4% (active).
In the case of `O=C(CSc1ncn[nH]1)NCCOc1ccccc1`, the inhibition is -0.55% (inactive).
`Cc1ccc(C)c(NCc2ccccc2CO)c1`: the inhibition was -3.27% (inactive).
As for `CCN(CC)C(=O)c1ccc2c(c1)C1C(Cl)C(Sc3ccccc3[N+](=O)[O-])CC1C(C(=O)O)N2` (stereo unspecified), the inhibition was -0.47% (inactive).
On to `O=C(O)c1cc(-c2ccc(/C=C3\NC(=O)N(c4ccccc4)C3=O)o2)ccc1Cl`, for which the inhibition was 13.6% (active).
On to `COc1cccc2c1OC1(C)CC2NC(=O)N1` (stereo unspecified), for which the inhibition is 7.2% (inactive).
For the compound `O=C1N/C(=C/c2cccn2-c2ccc(F)cc2)C(=O)N1Cc1ccccc1`, the inhibition is -0.61% (inactive).
Regarding `Cc1ccc(O)c(CC(C)C)n1`, the inhibition is 6.41% (inactive).
In the case of `COc1ccc(CC(=O)N/N=C/c2ccc(-c3cccc(C(=O)O)c3)o2)cc1OC`, the inhibition is 9.43% (inactive).
With `O=C(CSc1nnc(Cc2cccs2)n1-c1ccc(Cl)cc1)NCc1ccc2c(c1)OCO2`, the inhibition is 12.9% (active).
For the compound `C=CCN1C(=O)/C(=C/c2cccs2)C(=O)NC1=S`, the inhibition is 4.18% (inactive).
With `Cc1ccc(NC(=O)CSc2nnc(-c3ccco3)c(-c3ccco3)n2)cc1`, the inhibition is 6.2% (inactive).
Under `CC1Oc2ccccc2C=C1/C=N/Nc1ccc(C(=O)O)cc1` (stereo unspecified) stands 4.4% (inactive).
For the compound `CCCC(=O)Nc1cc(C(=O)O)ccc1S(=O)(=O)c1ccc(Cl)cc1`, the inhibition was 0.49% (inactive).
Consider `CCOC(=O)c1ccc(NC2c3ccccc3C(=O)N2c2cccnc2)cc1` (stereo unspecified), for which the inhibition is 1.04% (inactive).
For `O=c1/c(=C\c2ccc(O)cc2)sc2n1C(c1ccccc1)C(c1ccccc1)=NN=2` (stereo unspecified), the inhibition was 15.3% (active).
Regarding `CCCCOC(=O)Nc1ccc(S(=O)(=O)Nc2nccs2)cc1`, the inhibition was -2.11% (inactive).

Broadly, the inhibition is the drop in the measured response relative to a control, in per cent.
